Experimental data: PubChem BioAssay (Tox21)
Inconclusive results are not listed. Active and inactive are the calls of the source. Unless noted, calls follow the shape of the dose curve; as a rule, active = well fitted curve in the direction sought with a large enough effect in the repeat runs; inconclusive = weak or mixed curves; inactive = no such curve, though single readings can be large; an effect the other way counts as inactive or inconclusive.

Tests used:
[1] = qHTS assay to identify aromatase inhibitors - cell viability counter screen (AID 743084);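 also: cells stimulated with testosterone during compound exposure; nearly all actives have a fitted effect of over 55% in size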
[2] = molecular target: Aryl hydrocarbon receptor (Homo sapiens) (UniProt P35869); assay: qHTS assay to identify small molecule that activate the aryl hydrocarbon receptor (AhR) signaling pathway (AID 743085);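 also: HG2L7.5c1 human HepG2 liver cells with stably integrated DRE-driven firefly reporter; series mostly up to about 70 µM; nearly all actives have a fitted effect of over 15% in size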
In short: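 Reporter assay in engineered HepG2 line HG2L7.5c1, whose plasmid carries twenty dioxin responsive elements upstream of firefly luciferase. Treatment lasted 24 h at 37C; ONE-Glo luminescence gauged induction.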

[3] = qHTS assay to identify small molecule that activate the aryl hydrocarbon receptor (AhR) signaling pathway - cell viability counter screen (AID 743086);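 also: HepG2 liver cells carrying the AhR DRE luciferase reporter; series mostly up to about 70 µM; nearly all actives have a fitted effect of over 45% in size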
In short: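 HepG2-AhR-luc (HG2L7.5c1) cells, 4000/well, were preincubated 5 h at 37C, exposed to compound in qHTS format for 24 hr at 37C, then given CellTiter-Fluor for 30 min; viability was read as fluorescence in the reporter wells.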

[4] = molecular target: Peroxisome proliferator-activated receptor gamma (Homo sapiens) (UniProt P37231); assay: qHTS assay to identify small molecule agonists of the peroxisome proliferator-activated receptor gamma (PPARg) signaling pathway (AID 743094; active = well fitted activation curve with a large enough effect in the signal ratio in the repeat runs, not every such curve was filed as active; the % refers to the signal ratio)
In short: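 Quantitative HTS agonist mode: stable HEK293H line with UAS-beta-lactamase reporter under PPARg control, 17 h compound exposure at 37C, fluorescence after 1 h FRET substrate loading at room temperature.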

[5] = molecular target: Peroxisome proliferator-activated receptor gamma (Homo sapiens) (UniProt P37231); assay: qHTS assay to identify small molecule antagonists of the peroxisome proliferator-activated receptor gamma (PPARg) signaling pathway (AID 743191; calls by dose curve; also: series mostly up to about 63 µM; nearly all actives have a fitted effect of over 30% in size)
In short: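 GeneBLAzer PPARg UAS-bla HEK293H cells carrying a UAS-driven beta-lactamase reporter were plated at 3000 cells/well, preincubated 5 h at 37C, then given compound for 17 h at 37C; LiveBLAzer B/G FRET substrate was read after 1 h at room temperature.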

[6] = qHTS assay for small molecule agonists of the antioxidant response element (ARE) signaling pathway - cell viability counter screen (AID 743203; calls by dose curve; also: nearly all actives have a fitted effect of over 55% in size)
In short: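 Seeded at 2,000 cells/well, ARE-bla HepG2 cells were incubated 5 hrs before compound addition. After 16 hrs of treatment at 37C with 5% CO2, CellTiter-Glo reagent was added and luminescence read 30 min later.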

[7] = qHTS assay for small molecule activators of the heat shock response signaling pathway - cell viability counter screen (AID 743209); also: nearly all actives have a fitted effect of over 50% in size
In short: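 First, HSE-bla HeLa cells were seeded at 1500 cells/well and kept overnight at 37 C. Next, compounds were pinned in and incubated 5 h. After the FRET substrate step, CellTiter-Glo was added and luminescence read 30 min later.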

[8] = qHTS assay for small molecule activators of the heat shock response signaling pathway (AID 743210; active = well fitted activation curve with a large enough effect in the signal ratio in the repeat runs, with a control signal flat, not every such curve was filed as active; the % refers to the signal ratio; also: series mostly up to about 63 µM)
In short: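 HSE-bla HeLa cells (beta-lactamase reporter under heat shock response elements) were exposed to compounds for 5 h at 37 C, then loaded with LiveBLAzer B/G FRET substrate for 2.5 h at room temperature before fluorescence reading.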

[9] = qHTS assay to identify small molecule agonists of the peroxisome proliferator-activated receptor delta (PPARd) signaling pathway - cell viability counter screen (AID 743211); also: nearly all actives have a fitted effect of over 55% in size
In short: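 Multiplexed format: after the 2 h room-temperature LiveBLAzer B/G FRET step, CellTiter-Glo was added to the same wells. Luminescence after 30 min gave cell viability; compound exposure was 17 h at 37C.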

[10] = molecular target: Peroxisome proliferator-activated receptor delta (Homo sapiens) (UniProt Q03181); assay: qHTS assay to identify small molecule agonists of the peroxisome proliferator-activated receptor delta (PPARd) signaling pathway (AID 743212; calls by dose curve)
In short: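 GeneBLAzer PPARd UAS-bla HEK293H cells (beta-lactamase reporter under UAS control), plated and rested 5 h at 37 C, then exposed to compounds in DMSO at 37 C; LiveBLAzer B/G FRET substrate added, 2 h room temperature, fluorescence read.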

[11] = qHTS assay to identify small molecule antagonists of the peroxisome proliferator-activated receptor delta (PPARd) signaling pathway - cell viability counter screen (AID 743213); also: nearly all actives have a fitted effect of over 50% in size
In short: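 Luminescence from CellTiter-Glo, added after the bla read and incubated 30 min at room temperature, gives viability of HEK293H PPARd-bla cells exposed to compounds for 17 h at 37 C with 300 nM L165041.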

[12] = molecular target: Peroxisome proliferator-activated receptor delta (Homo sapiens) (UniProt Q03181); assay: qHTS assay to identify small molecule antagonists of the peroxisome proliferator-activated receptor delta (PPARd) signaling pathway (AID 743215; active = well fitted inhibition curve with a large enough effect in the signal ratio in the repeat runs, not every such curve was filed as active; the % refers to the signal ratio;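 also: cells stimulated with agonist L165041 at 300 nM final during compound exposure; series mostly up to about 62 µM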)
In short: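 Inhibition of L165041-driven (300 nM final) PPARd signaling is scored in HEK293H UAS-bla cells. Exposure lasts 17 h at 37 C; beta-lactamase activity is then read by FRET substrate fluorescence after 2 h at room temperature.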

[13] = qHTS assay to identify small molecule agonists of the farnesoid-X-receptor (FXR) signaling pathway - cell viability counter screen (AID 743218); also: nearly all actives have a fitted effect of over 45% in size
In short: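 Cytotoxicity counter-screen run in parallel, same wells: FXR-UAS-bla HEK 293T cells dosed 16 h at 37 C, viability read by CellTiter-Glo luminescence after 30 min at room temperature.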

[14] = qHTS assay to identify small molecule antagonists of the farnesoid-X-receptor (FXR) signaling pathway - cell viability counter screen (AID 743221; active = well fitted cell-killing curve with a large enough effect in the repeat runs, not every such curve was filed as active; also: nearly all actives have a fitted effect of over 50% in size)
In short: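 CellTiter-Glo, 30 min RT, luminescence; same wells as the LiveBLAzer FRET read. Cells: FXR-UAS-bla HEK 293T. Treatment: compound with chenodeoxycholic acid 50 uM final, 16 h at 37 C.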

[15] = qHTS assay for small molecule agonists of the antioxidant response element (ARE) signaling pathway (AID 743202; active = well fitted activation curve with a large enough effect in the signal ratio in the repeat runs, not every such curve was filed as active; the % refers to the signal ratio)
In short: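 Read-out: LiveBLAzer B/G FRET substrate fluorescence after 2 h at room temperature, following 16 h compound treatment at 37 C of HepG2 cells carrying an ARE-driven beta-lactamase reporter.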

[16] = qHTS assay to identify small molecule antagonists of the peroxisome proliferator-activated receptor gamma (PPARg) signaling pathway - cell viability counter screen (AID 743194); also: nearly all actives have a fitted effect of over 55% in size
In short: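 PPARg-UAS-bla HEK293H cells were plated, rested 5 h at 37 C, then treated with compounds plus rosiglitazone (50 nM final) for 17 h at 37 C; viability was then read by CellTiter-Glo luminescence after 30 min at room temperature.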

[17] = molecular target: Bile acid receptor (Homo sapiens) (UniProt Q96RI1); assay: qHTS assay to identify small molecule antagonists of the farnesoid-X-receptor (FXR) signaling pathway (AID 743217; active = well fitted inhibition curve with a large enough effect in the signal ratio in the repeat runs, not every such curve was filed as active; the % refers to the signal ratio)
In short: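 Antagonist mode against 50 uM (final) chenodeoxycholic acid stimulation in FXR-bla HEK 293T cells, 16 h at 37 °C. Inhibition detected as reduced beta-lactamase activity via LiveBLAzer B/G FRET fluorescence after 2 h at room temperature.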

[18] = molecular target: Bile acid receptor (Homo sapiens) (UniProt Q96RI1); assay: qHTS assay to identify small molecule agonists of the farnesoid-X-receptor (FXR) signaling pathway (AID 743220; active = well fitted activation curve with a large enough effect in the signal ratio in the repeat runs, not every such curve was filed as active; the % refers to the signal ratio)
In short: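 Beta-lactamase reporter under UAS control in GeneBLAzer FXR HEK 293T cells (5000/well) measured with LiveBLAzer FRET substrate after 2 h at room temperature. Compound exposure lasted 16 h at 37C.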

[19] = molecular target: Vitamin D3 receptor (Homo sapiens) (UniProt P11473); assay: qHTS assay to identify small molecule agonists of the vitamin D receptor (VDR) signaling pathway (AID 743222; calls by dose curve)
In short: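 Quantitative HTS agonist-mode screen: compounds in DMSO were pin-transferred onto VDR-bla cells and incubated 16 h at 37C, 5% CO2. Reporter activity was detected with LiveBLAzer B/G FRET substrate after 2 h at room temperature.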

[20] = molecular target: Vitamin D3 receptor (Homo sapiens) (UniProt P11473); assay: qHTS assay to identify small molecule antagonists of the vitamin D receptor (VDR) signaling pathway (AID 743223; active = well fitted inhibition curve with a large enough effect in the signal ratio in the repeat runs, not every such curve was filed as active; the % refers to the signal ratio)
In short: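 After VDR-bla cells are plated and left 4 h at 37C, DMSO-dissolved compounds and 3 nM (final) calcitriol agonist are added. Incubation continues 16 h at 37C; FRET beta-lactamase substrate then develops 2 h at room temperature.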
% is scaled to controls: 0 for no effect and ±100 for the full control effect.

Peroxisome proliferator-activated receptor gamma (Homo sapiens), sequence (P37231 whole entry, looked up): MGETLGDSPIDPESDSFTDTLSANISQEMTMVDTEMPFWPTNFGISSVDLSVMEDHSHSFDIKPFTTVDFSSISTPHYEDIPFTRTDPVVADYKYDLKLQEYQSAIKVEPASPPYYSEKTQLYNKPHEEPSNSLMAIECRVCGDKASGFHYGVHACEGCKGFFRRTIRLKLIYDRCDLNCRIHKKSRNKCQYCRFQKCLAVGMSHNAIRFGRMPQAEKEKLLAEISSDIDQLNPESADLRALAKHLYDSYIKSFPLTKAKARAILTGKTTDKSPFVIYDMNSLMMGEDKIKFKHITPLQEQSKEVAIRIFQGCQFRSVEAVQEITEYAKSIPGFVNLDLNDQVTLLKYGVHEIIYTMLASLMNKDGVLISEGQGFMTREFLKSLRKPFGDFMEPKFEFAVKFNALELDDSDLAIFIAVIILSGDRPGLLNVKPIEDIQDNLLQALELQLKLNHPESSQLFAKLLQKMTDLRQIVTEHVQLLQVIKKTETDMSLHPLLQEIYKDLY
Aryl hydrocarbon receptor (Homo sapiens), sequence (P35869 whole entry, looked up): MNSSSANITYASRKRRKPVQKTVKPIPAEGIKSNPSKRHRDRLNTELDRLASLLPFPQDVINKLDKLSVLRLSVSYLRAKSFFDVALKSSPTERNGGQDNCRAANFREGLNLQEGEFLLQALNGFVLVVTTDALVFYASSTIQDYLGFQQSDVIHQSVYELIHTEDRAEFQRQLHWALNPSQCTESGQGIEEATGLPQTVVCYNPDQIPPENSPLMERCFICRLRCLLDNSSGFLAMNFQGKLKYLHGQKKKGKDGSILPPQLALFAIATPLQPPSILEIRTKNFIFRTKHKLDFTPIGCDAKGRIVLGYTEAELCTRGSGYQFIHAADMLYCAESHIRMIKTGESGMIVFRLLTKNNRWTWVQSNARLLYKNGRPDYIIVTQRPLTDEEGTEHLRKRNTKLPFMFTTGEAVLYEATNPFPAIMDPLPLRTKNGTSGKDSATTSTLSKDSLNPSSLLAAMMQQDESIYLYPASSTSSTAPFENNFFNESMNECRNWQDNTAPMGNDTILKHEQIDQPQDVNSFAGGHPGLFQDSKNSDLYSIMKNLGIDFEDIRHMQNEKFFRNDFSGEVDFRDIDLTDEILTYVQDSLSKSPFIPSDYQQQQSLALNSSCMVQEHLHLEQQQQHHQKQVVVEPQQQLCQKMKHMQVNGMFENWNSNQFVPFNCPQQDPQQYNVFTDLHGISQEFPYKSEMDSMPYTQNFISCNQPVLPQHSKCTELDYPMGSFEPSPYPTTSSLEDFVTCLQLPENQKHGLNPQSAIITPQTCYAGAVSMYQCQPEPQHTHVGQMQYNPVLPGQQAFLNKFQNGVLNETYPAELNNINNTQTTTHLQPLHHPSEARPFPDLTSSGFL
Bile acid receptor (Homo sapiens), sequence (Q96RI1 whole entry, looked up): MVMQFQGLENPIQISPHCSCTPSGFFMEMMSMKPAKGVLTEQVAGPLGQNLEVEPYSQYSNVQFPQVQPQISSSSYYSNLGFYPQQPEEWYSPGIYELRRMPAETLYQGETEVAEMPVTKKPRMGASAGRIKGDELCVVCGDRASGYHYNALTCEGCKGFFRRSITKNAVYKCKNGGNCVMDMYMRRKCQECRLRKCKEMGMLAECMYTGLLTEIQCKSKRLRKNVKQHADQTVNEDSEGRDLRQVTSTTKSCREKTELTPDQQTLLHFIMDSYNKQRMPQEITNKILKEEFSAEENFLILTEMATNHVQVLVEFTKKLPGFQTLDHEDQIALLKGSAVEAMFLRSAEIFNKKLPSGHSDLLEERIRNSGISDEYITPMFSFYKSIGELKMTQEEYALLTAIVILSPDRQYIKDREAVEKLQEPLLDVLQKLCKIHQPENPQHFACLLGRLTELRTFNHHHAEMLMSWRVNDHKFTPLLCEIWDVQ
Vitamin D3 receptor (Homo sapiens), sequence (P11473 whole entry, looked up): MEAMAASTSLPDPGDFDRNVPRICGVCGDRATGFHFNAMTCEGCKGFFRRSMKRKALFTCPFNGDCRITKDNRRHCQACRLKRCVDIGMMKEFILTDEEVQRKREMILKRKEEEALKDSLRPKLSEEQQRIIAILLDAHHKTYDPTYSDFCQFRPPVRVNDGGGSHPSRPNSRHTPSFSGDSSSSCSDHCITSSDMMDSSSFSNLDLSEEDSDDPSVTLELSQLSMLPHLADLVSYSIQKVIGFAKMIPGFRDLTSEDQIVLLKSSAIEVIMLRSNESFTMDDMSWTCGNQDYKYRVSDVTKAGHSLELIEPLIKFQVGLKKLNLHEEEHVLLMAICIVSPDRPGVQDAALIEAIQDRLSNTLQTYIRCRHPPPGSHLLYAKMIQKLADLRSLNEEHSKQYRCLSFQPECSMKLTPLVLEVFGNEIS
Peroxisome proliferator-activated receptor delta (Homo sapiens), sequence (Q03181 whole entry, looked up): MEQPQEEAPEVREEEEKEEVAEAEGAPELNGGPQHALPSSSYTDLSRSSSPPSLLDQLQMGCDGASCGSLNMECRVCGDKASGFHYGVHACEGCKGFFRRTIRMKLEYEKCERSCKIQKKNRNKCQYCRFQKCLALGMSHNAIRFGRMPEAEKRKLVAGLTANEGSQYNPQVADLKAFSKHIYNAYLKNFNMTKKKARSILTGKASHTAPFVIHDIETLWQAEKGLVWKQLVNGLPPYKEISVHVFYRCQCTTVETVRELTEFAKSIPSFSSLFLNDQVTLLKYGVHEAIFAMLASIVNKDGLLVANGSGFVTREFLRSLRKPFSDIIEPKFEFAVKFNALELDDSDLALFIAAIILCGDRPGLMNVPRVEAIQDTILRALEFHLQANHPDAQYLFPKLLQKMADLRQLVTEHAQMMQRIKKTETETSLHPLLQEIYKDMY

C/C=C/C(=O)CC
inactive: Potency [1] | Potency [2] | Potency [3] | Potency [4] | ratio activity, negative = inhibition [5] 6.72% [at 13.2 µM] | viability change, negative = cytotoxic [6] 0.863% [at 18.1 µM] | activity change, negative = cytotoxicity [7] 2.01% [at 13.2 µM] | activation [8] -0.278% [at 13.2 µM] | activity change, negative = cytotoxicity [9] 2.34% [at 13.2 µM] | activation [10] 2.05% [at 13.2 µM] | viability change, negative = cytotoxic [11] 3.59% [at 13.7 µM] | ratio activity, negative = inhibition [12] 2.27% [at 13.7 µM] | viability change, negative = cytotoxic [13] 6.33% [at 13.2 µM] | activity change, negative = cytotoxicity [14] -0.419% [at 13.2 µM]

C[N+]1(CC2COC(c3ccccc3)(C3CCCCC3)O2)CCCCC1 (stereo not given)
inactive: Potency [1] | Potency [2] | Potency [3] | Potency [4] | Potency [5] | Potency [15] | Potency [6] | Potency [7] | Potency [8] | Potency [9] | Potency [11] | Potency [13] | Potency [14]

O=C(O)c1ccccc1Cl
inactive: Potency [1] | Potency [2] | Potency [3] | Potency [4] | Potency [16] | Potency [15] | Potency [6] | Potency [7] | Potency [8] | Potency [9] | Potency [10] | Potency [11] | Potency [12] | Potency [17] | Potency [18] | Potency [14] | Potency [19] | outcome [20]

O=S(=O)(Oc1ccc(Cl)cc1)c1ccccc1
inactive: Potency [1] | Potency [2] | Potency [3] | Potency [4] | Potency [16] | Potency [15] | Potency [6] | Potency [7] | Potency [8] | Potency [9] | Potency [11] | Potency [17] | Potency [18] | Potency [14] | Potency [19]

CC(C)(C)OCC1CO1 (stereo not given)
inactive: Potency [1] | Potency [2] | Potency [3] | Potency [4] | Potency [16] | Potency [15] | Potency [6] | Potency [7] | Potency [8] | Potency [9] | Potency [10] | Potency [11] | Potency [12] | Potency [13] | Potency [14] | Potency [19]

OC(CN1CCC(Cc2ccc(F)cc2)CC1)c1ccc(Cl)cc1 (stereo not given)
inactive: Potency [1] | Potency [2] | Potency [3] | Potency [4] | Potency [5] | Potency [16] | Potency [7] | Potency [9] | Potency [11] | Potency [17] | Potency [13] | Potency [18] | Potency [14]

O=C(O)CC(=O)C(=O)O
inactive: Potency [1] | Potency [2] | Potency [3] | Potency [4] | Potency [5] | Potency [6] | Potency [7] | Potency [8] | Potency [9] | Potency [11] | Potency [17] | Potency [13] | Potency [18] | Potency [14] | Potency [19]

C=CC1CC2C=CC1C2 (stereo not given)
inactive: Potency [1] | Potency [2] | Potency [3] | Potency [4] | Potency [16] | Potency [15] | Potency [6] | Potency [7] | Potency [8] | Potency [9] | Potency [10] | Potency [14] | Potency [19] | outcome [20]

NC(=O)C(c1ccccc1)(c1ccccc1)[C@@H]1CCN(CCc2ccc3c(c2)CCO3)C1
inactive: Potency [1] | Potency [2] | Potency [3] | Potency [4] | Potency [5] | Potency [16] | Potency [6] | Potency [7] | Potency [8] | Potency [17] | Potency [19] | outcome [20]
